Inhibition data for 35 compounds are collected here from ChEMBL document CHEMBL3433997, “St. Jude Leishmania screening dataset” (2016).

Holding throughout (format): functional
For assay [1], the target named is Solute carrier family 2, facilitated glucose transporter member 1 (Homo sapiens) (UniProt P11166). As to the kind of experiment: ST_JUDE_LEISH: Cytotoxicity at 2uM final concentration against transgenic Leishmania Mexicana promastigotes LmGLUT1 that are glucose transport deficient and complemented with the human glucose transporter GLUT1. Activity is measured by DNA content using SYBR green in vitro.
Sequence of Solute carrier family 2, facilitated glucose transporter member 1 (Homo sapiens) (P11166 whole entry): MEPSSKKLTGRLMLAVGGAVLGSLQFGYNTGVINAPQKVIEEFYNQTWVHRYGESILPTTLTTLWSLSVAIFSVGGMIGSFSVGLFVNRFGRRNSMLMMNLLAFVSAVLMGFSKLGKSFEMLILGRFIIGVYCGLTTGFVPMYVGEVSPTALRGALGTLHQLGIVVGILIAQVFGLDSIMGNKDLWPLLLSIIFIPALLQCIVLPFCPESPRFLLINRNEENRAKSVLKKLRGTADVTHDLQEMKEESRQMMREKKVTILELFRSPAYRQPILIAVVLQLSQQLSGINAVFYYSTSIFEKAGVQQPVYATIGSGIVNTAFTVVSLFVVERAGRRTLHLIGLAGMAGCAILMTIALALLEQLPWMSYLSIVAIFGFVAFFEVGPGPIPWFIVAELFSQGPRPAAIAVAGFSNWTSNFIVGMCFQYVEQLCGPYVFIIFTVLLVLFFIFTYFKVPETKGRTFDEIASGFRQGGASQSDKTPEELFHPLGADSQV

The target in assay [2] is Hexose transporter 1 (Plasmodium falciparum) (UniProt O97467). As to the kind of experiment: ST_JUDE_LEISH: Cytotoxicity at 2uM final concentration against transgenic Leishmania Mexicana promastigotes LmPfHT that are glucose transport deficient and complemented with the Plasmodium falciparum hexose transporter. Activity is measured by DNA content using SYBR green in vitro.

The target of assay [3] is Glucose transporter (Leishmania mexicana) (UniProt O61059). As to the kind of experiment: ST_JUDE_LEISH: Cytotoxicity at 2uM final concentration against transgenic Leishmania Mexicana promastigotes LmGT2 that are glucose transport deficient and complemented with the L. Mexicana glucose transporter 2. Activity is measured by DNA content using SYBR green in vitro.

For `CCN(CC)CCN(Cc1ccc(-c2ccc(C(F)(F)F)s2)cc1)C(=O)Cn1c(CCc2cccc(F)c2F)nc(=O)c2ccccc21`, the inhibition (usually the drop in the measured response relative to a control, in per cent) in assay [1] was 1.5%; in assay [2], 2.39%; in assay [3], 2.57%.

As to `COc1cccc2cc(C(=O)N[C@@H](CC(C)C)C(=O)Nc3cc(F)ccc3Br)oc12`, the inhibition in assay [1] came out at 1.51%; in assay [2], 0.34%; in assay [3] it was 0.22%.

Regarding `CC(C)NCc1cccc(-c2cccc(-c3nc4cc(F)ccc4[nH]3)c2)c1`, the inhibition in assay [1] was found to be 14.2%; in assay [2], 11.4%; in assay [3], 11.6%.

As to `CCN(CCNC(=O)C1CCN(c2cc(-c3cccc(C)c3)ncn2)CC1)Cc1ccccc1`, the inhibition in assay [1] was found to be 4.41%; in assay [2], 3.37%; in assay [3], 4.06%.

On to `CCN(CC)CCCC(C)Nc1c(-c2ccc(C)cc2)cnc2ccccc12` (stereo not given), for which the figures for the inhibition in assay [1], in assay [2] and in assay [3] were 9.89%, 7.44% and 8.1%, respectively.

Consider `OC(CN1CCN(C2CCCCC2)CC1)Cn1c2ccccc2c2cc(Br)ccc21` (stereo not given), for which the inhibition in assay [1] is 1.23%; in assay [2], 0.82%; in assay [3], 0.47%.

`Cc1cc(C)c2c(c1)C(=NO)CCN2`: the figures for the inhibition in assay [1], in assay [2] and in assay [3] were -1.86%, 1.76% and -0.32%, respectively.

With `COc1ccc2nccc([C@@H](O)CN3CCC(NCCOc4ccccc4[N+](=O)[O-])CC3)c2c1`, the inhibition in assay [1] came out at 2.3%; in assay [2], 2.26%; in assay [3], 0.09%.

As to `O=C(NCC(CCN1CCC(c2c[nH]c3ccccc23)CC1)c1ccccc1)Nc1ccc(Cl)c(Cl)c1` (stereo not given), the values for the inhibition in assay [1], in assay [2] and in assay [3] were 5.74%, 2.72% and 2.16%, respectively.

As for `CCC(C)NC(=O)Nc1cccc(-c2cccc(-c3nc4cccc(C)c4[nH]3)c2)c1` (stereo not given), the inhibition is -1.54% in assay [1], -0.37% in assay [2] and 11.5% in assay [3].

Turning to `Fc1ccc(C=NN=c2cc[nH]c3ccccc23)cc1`, the values for the inhibition in assay [1], in assay [2] and in assay [3] were 11.7%, 13.4% and 8.73%, respectively.

As for `CC(C)N1CCC(NC(=O)N2CCCN(c3ncnc4cc(-c5ccccc5)sc34)CC2)CC1`, the inhibition was found to be 2.91% in assay [1], 2.28% in assay [2] and 0.31% in assay [3].

On to `COc1cccc(CNC(=O)[C@H]2CNCCN2C(=O)CCCc2ccccc2)c1`, for which the inhibition in assay [1] is 3.03%; in assay [2] it was -0.14%; in assay [3], 5.01%.

Regarding `O=C(/C=C/c1ccc(I)cc1)NCCCCCN1CCC(c2c[nH]c3ccccc23)CC1`, the figures for the inhibition in assay [1], in assay [2] and in assay [3] were 3.43%, 1.79% and 2.95%, respectively.

For the compound `O=C(Cc1ccc(-n2cnnn2)cc1)N(Cc1cncn1Cc1cccc(C(F)(F)F)c1)CC1CC1`, the inhibition was -1.26% in assay [1], -1.38% in assay [2] and 1.66% in assay [3].

`Cc1cc(N[C@@H](Cc2ccccc2)C(=O)NC2CCCC2)nc(Nc2ccccc2)n1`: the inhibition in assay [1] is 7.17%; in assay [2], 7.28%; in assay [3], 2%.

For `COc1ccc(Nc2nccc(N3CCC(NC(=O)C(C)c4ccc(Cl)cc4)CC3)n2)cc1` (stereo not given), the inhibition turned out to be 0.43% in assay [1], 0.07% in assay [2] and 0.26% in assay [3].

Take `Cc1ccc2nc3c(cc(C(=O)NCc4ccccc4)c(=N)n3CCCn3ccnc3)c(=O)n2c1`: the inhibition in assay [1] turned out to be 10.5%; in assay [2] it was 12.5%; in assay [3] it was 12.2%.

Turning to `O=C(C=Cc1ccc(Cl)c(Cl)c1)NCCCCCN1CCC(CCNS(=O)(=O)c2ccc(Br)cc2)CC1`, the inhibition was 2.45% in assay [1], 1.43% in assay [2] and 2.53% in assay [3].

As for `COc1cc(OC)c(OC)cc1C=NN=c1cc(C)[nH]c2ccccc12`, the inhibition was 1.25% in assay [1], 1.67% in assay [2] and -1.17% in assay [3].

Turning to `CCNc1cc(C)nc(Nc2ccc(NC(=O)c3ccccc3Cl)cc2)n1`, the inhibition in assay [1] was 6.51%; in assay [2] it was 8.33%; in assay [3], 5.34%.

On to `CC(C)NCc1cccc(-c2cccc(NC(=O)c3ccc(C#N)cc3)c2)c1`, for which the inhibition in assay [1] was -1.2%; in assay [2], 1.04%; in assay [3], -1.22%.

As for `CCc1cc2c3c(N)nc(N)nc3ccc2n1C(C)CC` (stereo not given), the inhibition turned out to be 85.2% in assay [1], 86.6% in assay [2] and 80.3% in assay [3].

In the case of `CCCc1cn2c3c(cc(C(=O)N[C@@H](Cc4ccccc4)[C@H](O)CNC4CCOCC4)cc13)N(C)S(=O)(=O)CC2`, the inhibition in assay [1] is 0.07%; in assay [2], 1.26%; in assay [3], -0.3%.

With `CN1CCCC(CN2CCN(Cc3cccc(-c4ccc(-c5nc6ccccc6[nH]5)cc4)c3)CC2)C1` (stereo not given), the inhibition in assay [1] came to 7.48%; in assay [2] it was 9.12%; in assay [3], 6.63%.

Regarding `CN1CCN(CCCN(Cc2cccc(-c3ccc(CNCCc4ccccc4)cc3)c2)C(=O)Nc2ccccc2)CC1`, the inhibition in assay [1] was 2.48%; in assay [2], 7.14%; in assay [3], 1.35%.

Take `CCn1cc2c3c(cc(C(=O)N[C@@H](Cc4ccccc4)[C@H](O)CNCc4cccc(OC)c4)cc31)N(C)S(=O)(=O)CC2`: the figures for the inhibition in assay [1], in assay [2] and in assay [3] were 1.89%, 3.02% and 2.18%, respectively.

Regarding `O=C(Nc1ccc(Br)c(Cl)c1)c1cc([N+](=O)[O-])cc2cn[nH]c12`, the inhibition in assay [1] is -0.11%; in assay [2], -0.77%; in assay [3] it was 1.08%.

As to `CCCNCc1ccc(-c2ccc(CN(CCOC)C(=O)c3cscn3)cc2)nc1`, the inhibition in assay [1] came to 1.92%; in assay [2] it was 1.83%; in assay [3], 2.19%.

`O=c1cc(NCCCNC(c2ccccc2)c2ccc(Cl)c(Cl)c2)[nH]c2ccccc12` (stereo not given): the figures for the inhibition in assay [1], in assay [2] and in assay [3] were -1.95%, -1.47% and -1.3%, respectively.

Regarding `COC(=O)Nc1ccc(-c2ccc(C(=O)NC3CCN(C[C@H](O)c4ccnc5ccc(OC)cc45)CC3)cc2)c(C)c1`, the inhibition in assay [1] is 0.51%; in assay [2], 0.01%; in assay [3] it was -1.03%.

As for `N#Cc1ccc2c(c1)CN(CCC1CCC(NC(=O)c3cc4cnccc4[nH]3)CC1)CC2` (stereo not given), the inhibition is 5.36% in assay [1], 3.42% in assay [2] and 3.7% in assay [3].

As for `Cc1cccc2nc(-c3cccc(-c4ccc(NC(=O)CS(C)(=O)=O)cc4)c3)[nH]c12`, the results for the inhibition in assay [1], in assay [2] and in assay [3] were -0.47%, 3.33% and 3.81%, respectively.

As to `COc1cccc2c(NN=Cc3ccccc3Cl)cc(C)nc12`, the results for the inhibition in assay [1], in assay [2] and in assay [3] were 48%, 63.1% and 21.7%, respectively.

Take `Cc1cc(NCCc2ccc(O)cc2)nc(NCC(c2ccccc2)c2ccccc2)n1`: the inhibition was determined as 12.9% in assay [1], 8.92% in assay [2] and 5.19% in assay [3].
